Measurements: PubChem BioAssay (EPA / NIEHS)
Calls of active or inactive are those of the source. How the source made its calls: active means hit-call score of the fitted dose curve at least 0.9, where 1 is the maximum; inactive means score below 0.9.

test: APR_HepG2_MitoMass_24hr: Apredica 24-hour HepG2 Assay for Mitochondrial Mass (AID 2282912); details: high-content imaging, actives raise or lower the signal
Description: APR_HepG2_24hr is a cell-based, multiplexed-readout assay that uses HepG2, a human liver cell line, with measurements taken at 24 hours after chemical dosing in a 384-well plate.APR_HepG2_MitoMass_24hr is one of 10 assay component(s) measured or calculated from the APR_HepG2_24hr assay. It is designed to make measurements of cell phenotype, a form of morphology reporter, as detected with fluorescence intensity signals by HCS Fluorescent Imaging technology.Data from the assay component APR_HepG2_MitoMass_24hr was analyzed into 1 assay endpoint. This assay endpoint, APR_HepG2_MitoMass_24hr, was analyzed with bidirectional fitting relative to DMSO as the negative control and baseline of activity. Using a type of morphology reporter, gain or loss-of-signal activity can be used to understand changes in the signaling. Furthermore, this assay endpoint can be referred to as a primary readout, because this assay has produced multiple assay endpoints where this one serves a signaling function. To generalize the intended target to other relatable targets, this assay endpoint is annotated to the cell morphology intended target family, where the subfamily is organelle conformation.
Cells were treated with dimethyl sulfoxide (DMSO) as a solvent control at a final concentration of 0.5% v/v or with compounds in DMSO with a resulting final DMSO concentration of 0.5% v/v. Compound treatment was done at concentrations of 0.39, 0.78, 1.56, 3.12, 6.24, 12.5, 25, 50, 100, and 200 uM in duplicate on each plate. Cells were treated with compounds for 1, 24, or 72 hr. Carbonyl […] m-chloro-phenylhydrazone (CCCP) and taxol were used as positive controls for mitochondrial function and cytoskeletal stability, respectively; DMSO served as the negative control for this experiment. Cells were fixed by the direct addition of 50 uL formaldehyde in Hank's Balanced Salt Solution (HBSS) to a final concentration of 3.7%. After incubation in the fixation medium for 30 min at room temperature (293-298 K), cells were rinsed twice with HBSS and treated with cell permeabilization buffer (16 uL of 0.5% Triton X-100) for 10 min at room temperature (293-298 K) before labeling. For mitochondrial membrane potential and mitochondrial measurements, pre-fixed cells were incubated with 50 uL of MitoTracker Red CMXRos (Invitrogen) at a concentration of 250 nM for 30 min before fixation. In the remaining cases, post-fixed cells were labeled by incubation with a multiplexed mixture of primary antibodies in HBSS for 60 min at room temperature (293-298 K) to detect immunoreactivity of c-Jun (1:500), phospho-histone H3 (1:100), phospho-histone H2A.x (1:200), p53 (1:400), alpha-tubulin (1:200) and Hoechst 33342 (2 ug/mL). Cells were labeled for multiplexed imaging on two separate plates: a) Hoechst 33342, MitoTracker Red, phospho-histone H3, and alpha-tubulin, and b) Hoechst 33342, phospho-histone H2A.x, and c-Jun. A final rinse with HBSS (50 uL) was performed before analysis. The primary and secondary antibodies for the proteins were phospho-histone H3 (rabbit anti-phospho-histone H3 and FITC-donkey anti-rabbit IgG), phospho-histone H2A.x (mouse anti-phospho-histone H2A.x and FITC-donkey anti-mouse IgG), c-Jun (rabbit anti-phospho-c-Jun and Cy3-donkey anti-rabbit IgG), p53 (sheep anti-p53 and Cy5-donkey anti-sheep IgG), alpha-tubulin (mouse anti-alpha-tubulin and Cy5-donkey anti-mouse IgG). These antibodies are available as the CellCiphr HepG2 assay kit (Millipore).Digital images of each well were captured using a Cellomics ArrayScan VTI (Thermo Scientific Cellomics) (0.8 NA objective, 0.63x optical coupler, and XF-93 filter set) at 20x magnification. The images were acquired using the autofocus feature of the ArrayScan instrument, which entails the following steps. First, the camera focuses on channel 1 (Hoechst 33342), where nuclei are identified. Second, a Z offset of 1 um is used for capturing mitochondria (MitoTracker Red). […]

outcome, inactive:
CCCC(=O)OCC, CC1(C)C(=O)N(Br)C(=O)N1Br, O=C(O)c1cc(N=Nc2ccc(S(=O)(=O)Nc3ccccn3)cc2)ccc1O, On1ccccc1=S, CCn1nc(Cc2ccccc2)cc1C1CCN(C[C@H]2C[C@H](N(C)[C@@H](C(=O)O)C(C)C)C[C@@H]2c2cccc(F)c2)CC1, CC(=O)OCCC(C)C, COc1ccc2sc(C(=O)Nc3nnn[nH]3)c(OC(C)C)c2c1, CC[C@H]1OC(=O)[C@H](C)[C@@H](O[C@H]2C[C@@](C)(OC)[C@@H](O)[C@H](C)O2)[C@H](C)[C@@H](O[C@@H]2O[C@H](C)C[C@H](N(C)C)[C@H]2O)[C@](C)(O)C[C@@H](C)C(=O)[C@H](C)[C@@H](O)[C@]1(C)O, CC(C)CCO, CCNc1ccccc1, Fc1ccccc1[C@@H](F)COC1CCC(Nc2ncnc3[nH]ncc23)CC1 (stereo not given in full), CC(C)(O)c1coc(S(=O)(=O)NC(=O)Nc2c3c(cc4c2CCC4)CCC3)c1, C[C@](N)(Cc1ccc(O)c(O)c1)C(=O)O, O=C1CCC(N2C(=O)c3ccccc3C2=O)C(=O)N1 (stereo not given), C1N2CN3CN1CN(C2)C3, CC(C)CCCCCCCOC(=O)CCCCC(=O)OCCCCCCCC(C)C, CC(C)=CCCC(C)=CC=O, CC(=O)c1ccc2c(c1)[C@H](NC(=O)c1ccc(F)cc1)[C@@H](O)C(C)(C)O2, CCOC(=O)CC(CC(=O)OCC)(OC(C)=O)C(=O)OCC, COC(=O)c1c(Cl)c(Cl)c(C(=O)OC)c(Cl)c1Cl, CC(C)=CCC/C(C)=C\CO, CN(C)c1ccc(N=NS(=O)(=O)O)cc1, O=C(CCCCCCCCc1cccnc1)N1CCC(C=C(c2ccccc2)c2ccccc2)CC1, NC(=O)NO, Cc1ccc(C)c(O)c1, CC[C@H]1CC[C@H](NCc2cc3c(cc2OC)[C@H]2C[C@H]2C(=O)N3C)[C@H](c2ccccc2)N1, COC(=O)c1ccccc1O, O=C1OC(=O)C2C3C=CC(C3)C12 (stereo not given), CCc1cc(SCc2sc(-c3ccc(C(F)(F)F)cc3)nc2CN2CCN(c3ccc(OC)cc3)CC2)ccc1OCC(=O)O, Cc1ccc(N)cc1O

AC50, active:
Oc1ccc2c(c1)-c1ccccc1C2 111 µM, O=P(OC(CCl)CCl)(OC(CCl)CCl)OC(CCl)CCl 49.4 µM, CCOC(=O)COc1ccc2c(c1)CC(NCC(O)c1cccc(Cl)c1)CC2 (stereo not given) 41.5 µM, CCCN(C1CCN(C(=O)C2CCNCC2)CC1)[C@@H]1CCc2ccc(OC)cc2C1 100 µM, CNS(=O)(=O)c1cc(C(=O)N2CCC(CCN3C4CCC3CC(n3c(C)nc5ccccc53)C4)(c3cccc(F)c3)CC2)c(Cl)cc1F (stereo not given) 62.7 µM, COCCOc1cc2cc(C(=O)NC3CCN(C(C)C)CC3)n(CC(=O)Nc3ccc(Cl)cn3)c2cn1 93.1 µM, O=C(OC[C@H]1O[C@@H](OC(=O)c2cc(O)c(O)c(OC(=O)c3cc(O)c(O)c(O)c3)c2)[C@H](OC(=O)c2cc(O)c(O)c(OC(=O)c3cc(O)c(O)c(O)c3)c2)[C@@H](OC(=O)c2cc(O)c(O)c(OC(=O)c3cc(O)c(O)c(O)c3)c2)[C@@H]1OC(=O)c1cc(O)c(O)c(OC(=O)c2cc(O)c(O)c(O)c2)c1)c1cc(O)c(O)c(OC(=O)c2cc(O)c(O)c(O)c2)c1 23.9 µM, O=c1n(CC2CO2)c(=O)n(CC2CO2)c(=O)n1CC1CO1 (stereo not given) 50 µM, CC(C)c1cccc(C(C)C)c1N1C(=O)c2ccc(O)cc2C1=O 164 µM, CCOC(=O)c1ccc(C2CCC(NC[C@H](O)COc3ccc(O)c(NS(C)(=O)=O)c3)CC2)cc1 (stereo not given in full) 28.1 µM
